# Experimental data reported in article PMC5892938, “SARNAclust: Semi-automatic detection of RNA protein binding motifs from immunoprecipitation data”.
# Whole data set: some 11,000 sequences, median “log2 fold change” near 0.00022, cut for the highest 2% near 0.34. Some of the results follow.
# Molecular target: GST-SBP-SLBP (stem-loop binding protein) (Homo sapiens, UniProt Q14493 1-270)
# Assay: targeted RNA Bind-n-Seq; RBNS binding buffer: 25 mM Tris pH 7.5, 150 mM KCl, 3 mM MgCl2, 0.1% Tween, 0.5 mg/mL BSA, 1 mM DTT; 27 nM protein, 750 pM RNA pool; temperature not stated; high values mean tight binding
# Settings: protein: recombinant; tags: N-terminal GST and SBP (pGEX6P1-SBP); structured_RNA
# In short: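 Read counts per sequence supply the binding signal, defined as the DEseq fold change on a binary-logarithm scale. These counts came from RNA of a designed, T7-transcribed oligo pool at 750 pM that bound 27 nM of GST-SBP-tagged protein, made in Rosetta(DE3) pLysS E. coli and glutathione-purified, in RBNS binding buffer. The bound RNA was reverse transcribed with a 10-nucleotide barcoded primer, PCR-amplified and sequenced on a MiSeq with 200-cycle paired-end reads, then processed with FLASH and HISAT2 and collapsed by barcode.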
row,Sequence,binding signal
1,GGUCACGUCUCAAUCAACUCAUACGAGGGGGGGAAAACCCCUUUACCCUCUCCAUCAACAGCUCGCAGUCAAG,0.329 ± 0.398 log2 fold change
2,GGUCACGUCUCAAUCAACUCCAUCGAGGGGGGGAAAACCCCUUUACCCUCAAUAUCAACAGCUCGCAGUCAAG,0.429 ± 0.437 log2 fold change
3,GGUCACGUCUCAAUCAACUCCAUCGAGGGGGGGAAAACCCCUUUACCCUCCAAUUCAACAGCUCGCAGUCAAG,0.49 ± 0.445 log2 fold change
4,GGUCACGUCUCAAUCAACUCAAACGAGGGGGGGAAAACCCCUUUACCCUCCAUAUCAACAGCUCGCAGUCAAG,0.344 ± 0.458 log2 fold change
5,GGUCACGUCUCAAUCAACUCCAAAGAGGGGGGGAAAACCCCUUUACCCUCAACCUCAACAGCUCGCAGUCAAG,0.316 ± 0.391 log2 fold change
6,GGUCACGUCUCAAUCAACUCAGAAGAGGGGGGGAAAACCCCUUUACCCUCCAAAUCAACAGCUCGCAGUCAAG,0.431 ± 0.433 log2 fold change
7,GGUCACGUCUCAAUCAACUCCAAAGAGGGGGGGAAAACCCCUUUACCCUCCGCAUCAACAGCUCGCAGUCAAG,0.352 ± 0.42 log2 fold change
8,GGUCACGUCUCAAUCAACUCCAAAGAGGGGGGGAAAACCCCUUUACCCUCACUUUCAACAGCUCGCAGUCAAG,0.398 ± 0.419 log2 fold change
9,GGUCACGUCUCAAUCAACUCCAAAGAGGGGGGGAAAACCCCUUUACCCUCCGUUUCAACAGCUCGCAGUCAAG,0.395 ± 0.435 log2 fold change
10,GGUCACGUCUCAAUCAACUCCAAAGAGGGGGGGAAAACCCCUUUACCCUCCACAUCAACAGCUCGCAGUCAAG,0.399 ± 0.418 log2 fold change
11,GGUCACGUCUCAAUCAACUCCAAAGAGGGGGGGAAAACCCCUUUACCCUCGUCCUCAACAGCUCGCAGUCAAG,0.369 ± 0.406 log2 fold change
12,GGUCACGUCUCAAUCAACUCUUCCGAGGGGGGGAAAACCCCUUUACCCUCACUAUCAACAGCUCGCAGUCAAG,0.347 ± 0.442 log2 fold change
13,GGUCACGUCUCAAUCAACUCUAUCGAGGGGGGGAAAACCCCUUUACCCUCACACUCAACAGCUCGCAGUCAAG,0.573 ± 0.408 log2 fold change
14,GGUCACGUCUCAAUCAACUCCAUCGAGGGGGGGAAAACCCCUUUACCCUCACUCUCAACAGCUCGCAGUCAAG,0.322 ± 0.422 log2 fold change
15,GGUCACGUCUCAAUCAACUCAAUCGAGGGGGGGAAAACCCCUUUACCCUCACUCUCAACAGCUCGCAGUCAAG,0.375 ± 0.412 log2 fold change
16,GGUCACGUCUCAAUCAACUCUCCCGAGGGGGGGAAAACCCCUUUACCCUCACUAUCAACAGCUCGCAGUCAAG,0.31 ± 0.449 log2 fold change
17,GGUCACGUCUCAAUCAACUCACACGAGGGGGGGAAAACCCCUUUACCCUCUCUAUCAACAGCUCGCAGUCAAG,0.553 ± 0.407 log2 fold change
18,GGUCACGUCUCAAUCAACUCUACAGAGGGGGGGAAAACCCCUUUACCCUCACUCUCAACAGCUCGCAGUCAAG,0.332 ± 0.424 log2 fold change

row,Sequence,binding signal
1,GGUCACGUCUCAAUCAACUCACACGAGGGGGGGAAAACCCCUUUACCCUCUACCUCAACAGCUCGCAGUCAAG,0.472 ± 0.426 log2 fold change
2,GGUCACGUCUCAAUCAACUCUAUCGAGGGGGGGAAAACCCCUUUACCCUCACAAUCAACAGCUCGCAGUCAAG,0.599 ± 0.418 log2 fold change
3,GGUCACGUCUCAAUCAACUCUCUCGAGGGGGGGAAAACCCCUUUACCCUCACAAUCAACAGCUCGCAGUCAAG,0.571 ± 0.435 log2 fold change
4,GGUCACGUCUCAAUCAACUCAAUAGAGGGGGGGAAAACCCCUUUGCCCUCAAUCUCAACAGCUCGCAGUCAAG,0.451 ± 0.42 log2 fold change
5,GGUCACGUCUCAAUCAACUCAAUAGAGGGGGGGAAAACCCCUUUGCCCUCGAAAUCAACAGCUCGCAGUCAAG,0.399 ± 0.404 log2 fold change
6,GGUCACGUCUCAAUCAACUCCAUAGAGGGGGGGAAAACCCCUUUGCCCUCGAAAUCAACAGCUCGCAGUCAAG,0.382 ± 0.389 log2 fold change
7,GGUCACGUCUCAAUCAACUCAAUAGAGGGGGGGAAAACCCCUUUGCCCUCAACAUCAACAGCUCGCAGUCAAG,0.421 ± 0.37 log2 fold change
8,GGUCACGUCUCAAUCAACUCACUAGAGGGGGGGAAAACCCCUUUGCCCUCAUACUCAACAGCUCGCAGUCAAG,0.37 ± 0.365 log2 fold change
9,GGUCACGUCUCAAUCAACUCCUUAGAGGGGGGGAAAACCCCUUUGCCCUCAUACUCAACAGCUCGCAGUCAAG,0.464 ± 0.44 log2 fold change
10,GGUCACGUCUCAAUCAACUCAUUAGAGGGGGGGAAAACCCCUUUGCCCUCAAAAUCAACAGCUCGCAGUCAAG,0.487 ± 0.428 log2 fold change
11,GGUCACGUCUCAAUCAACUCAUUAGAGGGGGGGAAAACCCCUUUGCCCUCAUACUCAACAGCUCGCAGUCAAG,0.461 ± 0.451 log2 fold change
12,GGUCACGUCUCAAUCAACUCACUAGAGGGGGGGAAAACCCCUUUGCCCUCCAACUCAACAGCUCGCAGUCAAG,0.317 ± 0.385 log2 fold change
13,GGUCACGUCUCAAUCAACUCAUUAGAGGGGGGGAAAACCCCUUUGCCCUCACCUUCAACAGCUCGCAGUCAAG,0.303 ± 0.392 log2 fold change
14,GGUCACGUCUCAAUCAACUCAUUAGAGGGGGGGAAAACCCCUUUGCCCUCAUCUUCAACAGCUCGCAGUCAAG,0.356 ± 0.431 log2 fold change
15,GGUCACGUCUCAAUCAACUCAACAGAGGGGGGGAAAACCCCUUUACCCUCAUUUUCAACAGCUCGCAGUCAAG,0.422 ± 0.451 log2 fold change
16,GGUCACGUCUCAAUCAACUCCAUAGAGGGGGGGAAAACCCCUUUGCCCUCAUUUUCAACAGCUCGCAGUCAAG,0.381 ± 0.414 log2 fold change
17,GGUCACGUCUCAAUCAACUCCAUAGAGGGGGGGAAAACCCCUUUACCCUCAUUUUCAACAGCUCGCAGUCAAG,0.342 ± 0.445 log2 fold change
18,GGUCACGUCUCAAUCAACUCCAUAGAGGGGGGGAAAACCCCUUUGCCCUCAAUUUCAACAGCUCGCAGUCAAG,0.426 ± 0.447 log2 fold change
